10 compounds from PubChem BioAssay (NCI) can be followed below.

Compounds without any hit were thinned out: in the full panel of roughly 83,000, 20% have a hit.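 Single-dose data. Exposure time 48 hours. Values below 10 considered active.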 A number with no mark means an inactive call. Activity calls are given as the source filed them.

Test in all cases: NCI-60 one-dose screen, 48 h (100 = growth as untreated, 0 = no growth, -100 = all killed)
What all share (conditions): 10 µM unless noted

Experiment [1] relates to SR leukemia.
The test system of experiment [2] is RPMI-8226 leukemia.
Experiment [3] deals with OVCAR-8 ovarian.
Experiment [4] deals with OVCAR-5 ovarian.
The subject of experiment [5] is SK-OV-3 ovarian.
The test system of experiment [6] is IGROV1 ovarian.
Experiment [7] has as its system OVCAR-3 ovarian.
The subject of experiment [8] is T-47D breast.
The test system of experiment [9] is MDA-MB-435 melanoma.
Experiment [10] relates to SW-620 colon.
The subject of experiment [11] is MCF7 breast.
Experiment [12] relates to HCT-116 colon.
The test system of experiment [13] is HCC-2998 colon.
In experiment [14] the test system is OVCAR-4 ovarian.
Experiment [15] relates to HS 578T breast.
The test system of experiment [16] is BT-549 breast.
The test system of experiment [17] is KM12 colon.
Experiment [18] relates to NCI/ADR-RES ovarian.

In the case of `O=c1[nH]nc(-c2ccc(Cl)cc2)cc1Cc1ccccc1`, the growth in experiment [1] is 62.5%; in experiment [2], 41.1%; in experiment [3] it was 83%; in experiment [4], 94.1%; in experiment [5] it was 99.1%; in experiment [6] it was 40.9%. Further, the growth in experiment [7] was 104%; in experiment [8], 84.1%; in experiment [9] it was 106%; in experiment [10], 105%; in experiment [11], 92.2%; in experiment [12], 93%. Besides, in [13], the growth is 113%.
For the compound `CCOc1ccc(-c2nc3ccc(-c4nc5ccc(N6CCN(C)CC6)cc5[nH]4)cc3[nH]2)cc1OCC`, the growth was 8.73% (active) in experiment [1]; 45.8% in experiment [2]; 14.8% in experiment [3]; 44.4% in [4]; 7.29% (active) in experiment [14]; 50.5% in experiment [6]. In addition, the growth is -13.3% (active) in [7]; 11.1% in experiment [15]; 15.2% in experiment [8]; -29.5% (active) in experiment [16]; -2.53% (active) in experiment [9]; 0.486% (active) in experiment [10]. The growth in [11] is 7.04% (active); in [12], -3.06% (active); in experiment [13], -15.9% (active); in experiment [17], 43%.
Turning to `NC(N)=N/N=C(/c1ccccc1)c1ccccc1F`, the growth in experiment [1] is 3.14% (active); in [2] it was -36.8% (active); in experiment [3], 45.5%; in experiment [4], 76.4%; in experiment [5], 19.5%; in [6], 20.7%. Moreover, the growth in [7] was -0.0856% (active); in [15], 38.5%; in [18] it was 59.6%; in [8] it was 3.86% (active); in [16], 70.8%; in [9], -56% (active). For the same compound, the growth in experiment [10] is 40%; in experiment [11], 15.9%; in [12], -28.7% (active); in experiment [13] it was 2.85% (active).
In the case of `COc1cc2oc(-c3cccc(C(=O)Nc4ccc(C)cc4)c3)cc(=O)c2c(OC)c1OC`, the growth in experiment [1] is 12.7%; in [2], -7.08% (active); in experiment [3], 33.3%; in experiment [4], 48.2%; in experiment [14], 59.8%; in [6] it was 44.4%. In addition, the growth in [7] is 42.3%; in experiment [15], 64.3%; in experiment [18] it was 37.5%; in experiment [16], 36.6%; in experiment [9] it was 27.9%; in [10], 59.5%. Moreover, the growth is 24.5% in [11], 19.6% in [12], 49.9% in experiment [13] and 33% in experiment [17].
Consider `CN1CCN(c2ccc3nc(/N=C/c4ccc5sc(-c6ccc([N+](=O)[O-])cc6)nc5c4)sc3c2)CC1`, for which the growth in experiment [1] is 91.9%; in [2], 101%; in experiment [3] it was 99.6%; in [4] it was 107%; in [14], 105%; in experiment [6], 114%. The growth in experiment [7] was 112%; in [15] it was 114%; in experiment [18], 104%; in experiment [8] it was 96%; in experiment [16] it was 92.4%; in experiment [9], 102%. In addition, the growth is 94.7% in [11], 107% in experiment [12], 101% in [13] and 105% in experiment [17].
`CCCCCCCC/C=C/CCCCCCCC1=NCC[N+]1(CCO)CCO`: the growth is 17.4% in experiment [1]; 38.6% in [2]; 80.6% in [3]; 77.5% in experiment [4]; 88% in experiment [5]; -8.63% (active) in [6]. The growth was 59.9% in experiment [7]; 88.6% in [15]; 94.9% in experiment [18]; 90.5% in experiment [8]; 98.7% in experiment [16]; 65.1% in experiment [9]. The growth was 71.4% in experiment [10]; 66.5% in [11]; 59.8% in experiment [12]; 72% in experiment [13]; 40.4% in [17].
In the case of `COc1ccccc1C(=O)NC(=S)Nc1ccc(-c2nc3ccccc3[nH]2)cc1`, the growth in experiment [1] was 13.6%; in experiment [2], 57.1%; in experiment [3], 53.1%; in experiment [4], 90.5%; in experiment [14] it was -60.7% (active); in experiment [6], 69%. Besides, the growth was 36.5% in [15]; 38.7% in experiment [18]; 80.3% in experiment [8]; 32.3% in experiment [16]; 50.3% in [9]; 43.5% in [10]. The figures for the growth in experiment [11], in experiment [12] and in experiment [13] were 21.3%, 13.8% and 85.9%, respectively.
With `Cc1cc(-c2ccccc2)cc(SC#N)[n+]1[O-]`, the growth in experiment [1] is 8.25% (active); in experiment [2], 19.2%; in [3], 31.7%; in [4] it was 75.4%; in experiment [5], 45.1%; in [6] it was 35.3%. The growth in experiment [7] is 39.6%; in [15], 80.1%; in experiment [18], 19.7%; in experiment [8] it was 46.2%; in experiment [16] it was 52.2%; in experiment [9], 47.5%. The growth was 38.1% in experiment [10]; 23% in experiment [11]; 36% in experiment [12]; 62% in experiment [13]; 37.7% in experiment [17].
Take `Cc1ccc(-n2nnc(C3=NCCc4c3[nH]c3ccc(Cl)cc43)c2C)cc1`: the growth was 52.8% in experiment [1]; 58.6% in experiment [2]; 66.8% in experiment [3]; 80.2% in experiment [4]; 87% in experiment [5]; 90.5% in experiment [6]. For the same compound, the growth in experiment [7] was 83.5%; in experiment [15], 87.8%; in experiment [18] it was 76.3%; in experiment [8] it was 35.7%; in experiment [16] it was 85.3%; in experiment [9], 78%. The growth in [10] is 64.8%; in [11], 77.8%; in experiment [12], 71.6%; in [13] it was 75.5%; in [17], 57.3%.
For the compound `Cc1cc(Cc2cc(C)cc(C(C)(C)C)c2O)c(O)c(C(C)(C)C)c1`, the growth in experiment [1] was -7.3% (active); in experiment [2], 32.2%; in experiment [3], 33.9%; in [14], 48.5%; in experiment [5], 51.9%; in experiment [6], 47.5%. Further, the growth in experiment [7] is 38.5%; in [8], 9.69% (active); in experiment [16], 74.1%; in experiment [9] it was 52.2%; in experiment [10], 39.8%; in experiment [11] it was 12.8%. The results for the growth in experiment [12], in experiment [13] and in [17] were 8.68% (active), 31.6% and 29.8%, respectively.
